According to publication PMC5540273 (PLoS ONE, 2017):

The compounds below were run on PIK3C2G. Details: concentration: 1 μM, replicates: in singlicate; n = 1.
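Also: KINOMEscan kinase panel screen.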

Structure (SMILES) | %Inh [%]
COc1ccc(Nc2nccc(N3CCC(NS(=O)(=O)c4ccc(NC(C)=O)cc4)C3)n2)cc1 (centres unmarked) [GSK1379729] | 6
CCn1c(-c2nonc2N)nc2ccccc21 [SB-693162/GW549034] | 0
COc1cccc(-n2cnc3c(N)ncnc32)c1 [SKF-97416] | 34
O=C(Nc1n[nH]c2nc(-c3ccccc3)c(Cl)cc12)C1CC1 [SB-734909] | 10
Cc1nnc(-c2ccc3ncn(-c4ccc(S(C)=O)cc4)c3c2)o1 (centres unmarked) | 0
CCC(=O)c1c(-c2ccccc2)c2cc(Cl)ccc2c(=O)n1Cc1cc(S(C)(=O)=O)n(CC(F)F)n1 | 0
Cc1ccc(-c2ccc3c(ccc4sc5c(c43)NC[C@@H](C)N=C5N(C)C)n2)cn1 | 0
Cc1nnc(-c2ccc(C)c(-c3ccc(C(=O)O)cc3)c2)o1 [GW608005] | 3
Fc1cccc(CSc2nnc(-c3ccc4c(c3)CCO4)o2)c1 | 17
O=C(NCCNc1ccnc(Nc2ccc(F)cc2)n1)Nc1ccc2c(c1)OCO2 [GSK1379882] | 0
CN(C)c1cc(-c2ccc3c(N)n[nH]c3c2)nc(N)n1 [GSK2219329] | 0
COc1cc2nccc(Nc3cccc(Oc4ccccc4)c3)c2cc1OC.Cl [GW284543] | 0
COc1ccc(-n2cnc3c(N)ncnc32)cc1 [SKF-97236] | 27
CCCNC(=O)Nc1ccc(Oc2ncnc3ccn(C)c23)cc1 | 27
COc1ccc(-c2cc3c(C)nc(N)nc3n([C@H]3CC[C@H](O)CC3)c2=O)cn1 | 98.8
COc1cc2ncn(-c3cc(OCCCc4ccccc4)c(C(N)=O)s3)c2cc1OC [GSK205189] | 0
CCc1ccc(-c2ccc3c(c2)-c2nn(C)cc2S(=O)(=O)N3C)cc1 | 0
Nc1n[nH]c2ncc(-c3ccccc3)cc12 [SB-517081] | 0
COc1ccc(CNC(=O)NC2CCN(c3ccnc(Nc4ccc(F)cc4)n3)C2)cc1 (centres unmarked) [GSK1379706] | 0

Structure (SMILES) | %Inh [%]
Cc1nn2c(=O)cc(N3CCOCC3)nc2n1Cc1cccc(Cl)c1Cl [GSK2342769] | 56
Cn1c(=O)c(F)c(Nc2ccc(I)cc2F)c2c(=O)n(OC[C@H](O)CO)cnc21 | 0
COC(=O)c1c(-c2ccccc2)c2cc(C)ccc2c(=O)n1Cc1ccccc1 | 0
Nc1ncnc2c1ncn2-c1ccc(Cl)cc1 [AH2635] | 0
COc1cccc(C2=C(N(C)c3ccccc3)C(=O)NC2=O)c1 [SB-334865] | 0
COc1cc(Nc2nccc(N3CCC(NC(=O)C4COc5ccccc5O4)C3)n2)cc(OC)c1OC (centres unmarked) [GSK1379761] | 0
COC(=O)c1c(-c2ccccc2)c2cc(Br)ccc2c(=O)n1Cc1ccc(NC(=O)CCC(=O)O)cc1 | 1
Nc1ncnc2c1ncn2-c1cccc2ccccc12 [SKF-97184] | 0
COc1ccc(-c2cc3c(C)nc(N)nc3n([C@H]3CC[C@H](OCCO)CC3)c2=O)cn1 | 98.1
CCC(=O)c1c(-c2ccccc2)c2cc(Cl)ccc2c(=O)n1Cc1cc(S(C)(=O)=O)n(CC(N)=O)n1 | 0
Nc1nc(N)c2nc(-c3ccccc3)[nH]c2n1 [SKF-12778] | 68
FC(F)(F)c1ccc(-c2ncn(CCCN3CCOCC3)c2-c2ccncc2)cc1 [SB-217780] | 0
COc1cc(OC)cc(-c2cc3cnc(N)nc3nc2NC(=O)NC(C)(C)C)c1 | 74
O=C(Nc1ccc2c(c1)OCO2)NC1CCN(c2ccnc(NCc3ccc(F)cc3)n2)CC1 [GSK1379859] | 0
O=C(NCc1cccs1)c1cc(C(=O)c2c(Cl)cccc2Cl)c[nH]1 [GW823670] | 0
COc1cc2nccc(Nc3ccc(OCc4ccc(NC(C)=O)cc4)cc3)c2cc1OC.Cl [GW440135] | 0
COc1cc2ncn(-c3cc(OCc4ccncc4Br)c(C(N)=O)s3)c2cc1OC [GW854278] | 12
CCn1c(-c2ccoc2)nc2cnccc21 [SB-733887] | 0

What follows are compounds tested on PIK3CA. Details: concentration: 1 μM, replicates: in singlicate; n = 1.

Structure (SMILES) | %Inh [%]
COc1ccc(Nc2nccc(N3CCC(NS(=O)(=O)c4ccc(NC(C)=O)cc4)C3)n2)cc1 (centres unmarked) [GSK1379729] | 4
CCn1c(-c2nonc2N)nc2ccccc21 [SB-693162/GW549034] | 0
COc1cccc(-n2cnc3c(N)ncnc32)c1 [SKF-97416] | 21
O=C(Nc1n[nH]c2nc(-c3ccccc3)c(Cl)cc12)C1CC1 [SB-734909] | 12
Cc1nnc(-c2ccc3ncn(-c4ccc(S(C)=O)cc4)c3c2)o1 (centres unmarked) | 0
CCC(=O)c1c(-c2ccccc2)c2cc(Cl)ccc2c(=O)n1Cc1cc(S(C)(=O)=O)n(CC(F)F)n1 | 0
Cc1ccc(-c2ccc3c(ccc4sc5c(c43)NC[C@@H](C)N=C5N(C)C)n2)cn1 | 0
Cc1nnc(-c2ccc(C)c(-c3ccc(C(=O)O)cc3)c2)o1 [GW608005] | 0
Fc1cccc(CSc2nnc(-c3ccc4c(c3)CCO4)o2)c1 | 10
O=C(NCCNc1ccnc(Nc2ccc(F)cc2)n1)Nc1ccc2c(c1)OCO2 [GSK1379882] | 7
CN(C)c1cc(-c2ccc3c(N)n[nH]c3c2)nc(N)n1 [GSK2219329] | 0
COc1cc2nccc(Nc3cccc(Oc4ccccc4)c3)c2cc1OC.Cl [GW284543] | 0
COc1ccc(-n2cnc3c(N)ncnc32)cc1 [SKF-97236] | 2
CCCNC(=O)Nc1ccc(Oc2ncnc3ccn(C)c23)cc1 | 14
COc1ccc(-c2cc3c(C)nc(N)nc3n([C@H]3CC[C@H](O)CC3)c2=O)cn1 | 99.7
COc1cc2ncn(-c3cc(OCCCc4ccccc4)c(C(N)=O)s3)c2cc1OC [GSK205189] | 0
CCc1ccc(-c2ccc3c(c2)-c2nn(C)cc2S(=O)(=O)N3C)cc1 | 0
Nc1n[nH]c2ncc(-c3ccccc3)cc12 [SB-517081] | 0
COc1ccc(CNC(=O)NC2CCN(c3ccnc(Nc4ccc(F)cc4)n3)C2)cc1 (centres unmarked) [GSK1379706] | 2

Structure (SMILES) | %Inh [%]
Cc1nn2c(=O)cc(N3CCOCC3)nc2n1Cc1cccc(Cl)c1Cl [GSK2342769] | 5
Cn1c(=O)c(F)c(Nc2ccc(I)cc2F)c2c(=O)n(OC[C@H](O)CO)cnc21 | 0
COC(=O)c1c(-c2ccccc2)c2cc(C)ccc2c(=O)n1Cc1ccccc1 | 0
Nc1ncnc2c1ncn2-c1ccc(Cl)cc1 [AH2635] | 0
COc1cccc(C2=C(N(C)c3ccccc3)C(=O)NC2=O)c1 [SB-334865] | 0
COc1cc(Nc2nccc(N3CCC(NC(=O)C4COc5ccccc5O4)C3)n2)cc(OC)c1OC (centres unmarked) [GSK1379761] | 0
COC(=O)c1c(-c2ccccc2)c2cc(Br)ccc2c(=O)n1Cc1ccc(NC(=O)CCC(=O)O)cc1 | 0
Nc1ncnc2c1ncn2-c1cccc2ccccc12 [SKF-97184] | 2
COc1ccc(-c2cc3c(C)nc(N)nc3n([C@H]3CC[C@H](OCCO)CC3)c2=O)cn1 | 100
CCC(=O)c1c(-c2ccccc2)c2cc(Cl)ccc2c(=O)n1Cc1cc(S(C)(=O)=O)n(CC(N)=O)n1 | 0
Nc1nc(N)c2nc(-c3ccccc3)[nH]c2n1 [SKF-12778] | 6
FC(F)(F)c1ccc(-c2ncn(CCCN3CCOCC3)c2-c2ccncc2)cc1 [SB-217780] | 0
COc1cc(OC)cc(-c2cc3cnc(N)nc3nc2NC(=O)NC(C)(C)C)c1 | 0
O=C(Nc1ccc2c(c1)OCO2)NC1CCN(c2ccnc(NCc3ccc(F)cc3)n2)CC1 [GSK1379859] | 0
O=C(NCc1cccs1)c1cc(C(=O)c2c(Cl)cccc2Cl)c[nH]1 [GW823670] | 0
COc1cc2nccc(Nc3ccc(OCc4ccc(NC(C)=O)cc4)cc3)c2cc1OC.Cl [GW440135] | 7
COc1cc2ncn(-c3cc(OCc4ccncc4Br)c(C(N)=O)s3)c2cc1OC [GW854278] | 0
CCn1c(-c2ccoc2)nc2cnccc21 [SB-733887] | 0
